{"source": "PubChem BioAssay (Tox21)", "note": "Activity calls are given as the source filed them. Where a call stands in place of a potency, no number is given. Calls follow the shape of the dose curve; as a rule, active = well fitted curve in the direction sought with a large enough effect in the repeat runs; inconclusive = weak or mixed curves; inactive = flat fitted curve, though single readings scatter. Potency is read from the fitted curve at half-maximal effect; tags tell the direction and shape of the fitted curve or compound fluorescence and quenching."}
{"assay": "qHTS assay to test for compound auto fluorescence at 535 nm (green) in HEK293 cells (AID 720680)", "settings": "green autofluorescence 485/535 nm; series mostly up to 46 µM", "description": "U.S. Tox21 Program National Center for Advancing Translational Sciences [NCATS] NIH Chemical Genomics Center [NCGC] U.S. Environmental Protection Agency [EPA] National Institutes of Environmental Health Sciences [NIEHS] National Toxicology Program [NTP] U.S. Food and Drug Administration [FDA] Tox21 Assay Overview: Compound auto fluorescence often interferes with screening of the compound library against various biological targets and signaling pathways. Some of these compounds may have fluorophoric properties. Such properties may interfere with the assay outputs resulting in false positives and/or negatives. To decrease such complications and ensure the compound activities are relevant in terms of biological response, the Tox21 10K compound library was screened for auto fluorescence. From the fluorophores used as reporter signals in our screening assays, the auto fluorescence equivalencies of compounds against three fluorophores have been evaluated: Triamterene, Fluorescein and Rose Bengal sodium for blue, green and red fluorescence, respectively. The fluorescence intensities were measured using Excitation/Emission wavelengths at 405/460nm, 485/535nm and 540/590nm for blue, green and red labels, respectively. This assay includes the green fluorescence data.\nTox21 Assay Protocol Summary: 2,000 HEK293 cells in 5 uL of culture medium containing 10% dialyzed FBS per well were dispensed into black wall/clear bottom 1536-well plates using a Multidrop Combi Dispenser (Thermo Scientific). The assay plates were incubated for 4-5 hr at 37C to allow cell attachment to the well bottom, followed by the transfer of 23 nL compound or DMSO vehicle by a pintool work station (Kalypsys, San Diego, CA). After the assay plates were incubated overnight at 37C and 5% CO2, fluorescence intensities in the assay plates were measured by an Envision (PerkinElmer, Shelton, CT) plate reader using three labels for measuring blue, green and red fluorescence at […] 460, 535 and 590nm respectively."}
{"smiles": "CCc1cc(OC)c(C[C@@H](C)N)cc1OC", "Potency": "inactive"}
{"smiles": "C#CC(C)(O)CC", "note": "(stereo not given)", "Potency": "inactive"}
{"smiles": "COc1ccc(OC)c(C[C@H](C)N)c1", "Potency": "inactive"}
{"smiles": "C[C@]12CC[C@H]3[C@@H](CCC4=C(O)C(=O)CC[C@@H]43)[C@@H]1CC[C@@H]2OC(=O)CCC1CCCC1", "Potency": "inactive"}
{"smiles": "CCNCC(O)c1cccc(O)c1", "note": "(stereo not given)", "Potency": "inactive"}
{"smiles": "Cc1ccccc1-n1c(C)nc2ccccc2c1=O", "Potency": "inactive"}
{"smiles": "O=C(C[C@@H]1NCCC[C@H]1O)Cn1cnc2cc(Br)c(Cl)cc2c1=O", "Potency": "inactive"}
{"smiles": "C[N+]1([O-])[C@@H]2CC(OC(=O)[C@H](CO)c3ccccc3)C[C@H]1[C@@H]1O[C@@H]12", "note": "(stereo not given in full)", "Potency": "inactive"}
{"smiles": "CC1(C)S[C@@H]2[C@H](N)C(=O)N2[C@H]1C(=O)O", "Potency": "inactive"}
{"smiles": "O=C(CS(=O)C(c1ccccc1)c1ccccc1)NO", "note": "(stereo not given)", "Potency": "inactive"}
{"smiles": "O=c1ccc2cc(O[C@@H]3O[C@H](CO)[C@@H](O)[C@H](O)[C@H]3O)c(O)cc2o1", "Potency": "inactive"}
{"smiles": "O=C1CCCCC1CN1CCCCC1", "note": "(stereo not given)", "Potency": "inactive"}
{"smiles": "CCC(N)Cc1c[nH]c2ccccc12", "note": "(stereo not given)", "Potency": "inactive"}
{"smiles": "Nc1ccc([N+](=O)[O-])cc1", "Potency": "inactive"}
{"smiles": "C[N+]1([O-])[C@@H]2CC[C@H]1CC(OC(=O)C(CO)c1ccccc1)C2", "note": "(stereo not given in full)", "Potency": "inactive"}
{"smiles": "CC(N)Cc1ccc(O)cc1", "note": "(stereo not given)", "Potency": "inactive"}
{"smiles": "C#CCN1CC(=O)N(COC(=O)C2C(C=C(C)C)C2(C)C)C1=O", "note": "(stereo not given)", "Potency": "inactive"}
{"smiles": "COc1ccc2c(c1)C13CCCC[C@@H]1C(C2)N(C)CC3", "note": "(stereo not given in full)", "Potency": "inactive"}
{"smiles": "CN=C1CN(O)C(c2ccccc2)=c2cc(Cl)ccc2=N1", "Potency": "inactive"}
{"smiles": "CCOC(=O)C1(c2ccccc2)CCCN(C)CC1", "note": "(stereo not given)", "Potency": "inactive"}
{"smiles": "C=CC[C@]1(O)CC[C@H]2[C@@H]3CCC4=CCCC[C@@H]4[C@H]3CC[C@@]21C", "Potency": "inactive"}
{"smiles": "CNC1(c2ccccc2Cl)CCCCC1=O", "note": "(stereo not given)", "Potency": "inactive"}
{"smiles": "[S]=[Sb](=[S])[S][Sb](=[S])=[S]", "Potency": "inactive"}
{"smiles": "CNC(C)CC1CCCCC1", "note": "(stereo not given)", "Potency": "inactive"}
{"smiles": "C[C@@H](CO)NC(=O)[C@@H]1C=C2c3cccc4[nH]cc(c34)C[C@H]2N(C)C1", "Potency": "inactive"}
{"smiles": "CC1(C)[C@H](C=C(Cl)Cl)[C@H]1C(=O)OCc1c(F)c(F)cc(F)c1F", "Potency": "inactive"}
{"smiles": "CC(=O)O[C@H]1C[C@H](O[C@H]2[C@@H](O)C[C@H](O[C@H]3[C@@H](O)C[C@H](OC4CC[C@@]5(C)[C@H](CC[C@@H]6[C@@H]5CC[C@]5(C)[C@@H](C7=CC(=O)OC7)CC[C@]65O)C4)O[C@@H]3C)O[C@@H]2C)O[C@H](C)[C@H]1O[C@@H]1O[C@H](CO)[C@@H](O)[C@H](O)[C@H]1O", "note": "(stereo not given in full)", "Potency": "inactive"}
{"smiles": "CCNC(C)Cc1cccc(C(F)(F)F)c1", "note": "(stereo not given)", "Potency": "inactive"}
{"smiles": "Clc1ccccc1-c1ccccc1Cl", "Potency": "inactive"}
{"smiles": "CC(C)[C@@]1(NC(=O)[C@@H]2C[C@@H]3c4cccc5[nH]cc(c45)C[C@H]3N(C)C2)O[C@@]2(O)[C@@H]3CCCN3C(=O)[C@H](Cc3ccccc3)N2C1=O", "Potency": "inactive"}
{"smiles": "C[N+]1(C)[C@@H]2CC[C@H]1CC(OC(=O)c1c[nH]c3ccccc13)C2", "note": "(stereo not given in full)", "Potency": "inactive"}
{"smiles": "C=C[C@H]1CN2CC[C@H]1C[C@@H]2[C@@H](O)c1ccnc2ccccc12", "Potency": "inactive"}
{"smiles": "O=C1OC2(c3cc(Br)c(O)cc3Oc3c2cc(Br)c(O)[c]3[Hg])c2ccccc21", "note": "(stereo not given)", "Potency": "10 µM [fluorescent] (active)"}
{"smiles": "C[C@@H]1[C@@H]2Cc3ccc(O)cc3[C@@]1(C)CCN2CCc1ccccc1", "Potency": "inactive"}
{"smiles": "c1ccc2c(c1)Sc1ccccc1N2CC1CN2CCC1CC2", "note": "(stereo not given)", "Potency": "inactive"}
{"smiles": "C/C=C(\\CC)C(=O)NC(N)=O", "Potency": "inactive"}
{"smiles": "CC(C)C[C@H]1C(=O)N2CCC[C@H]2[C@]2(O)O[C@](NC(=O)[C@@H]3C[C@@H]4c5cccc6[nH]cc(c56)C[C@H]4N(C)C3)(C(C)C)C(=O)N12", "Potency": "inactive"}
{"smiles": "N#CC(C#N)=Cc1cc(O)c(O)c(O)c1", "Potency": "inactive"}
{"smiles": "CC(=O)OCC(=O)[C@H]1CC[C@H]2[C@@H]3CC[C@H]4C[C@H](O)CC[C@]4(C)[C@H]3C(=O)C[C@]12C", "Potency": "inactive"}
{"smiles": "CNC(C)Cc1ccccc1", "note": "(stereo not given)", "Potency": "inactive"}
